A number with no mark means an inactive call. For some of these results: Measured potencies and affinities stand elsewhere. The source made the active and inactive calls. Unless noted, no rule for the calls is given here.
How the values were obtained:
[1] = human hepatoma cell viability loss – ATP luminescence, cytotoxicity control for P. falciparum antimalarial project, primary screen (AID 2303;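 active = inhibition above 50%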;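 also: 0% = DMSO wells and 100% = digitonin-killed cells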); settings: HepG2 viability, 24-48 h, at 10 µM, active compounds read high
[2] = biological target: L-lactate dehydrogenase (Plasmodium falciparum (isolate CDC / Honduras)) (UniProt Q27743); assay: PfLDH activity inhibition – cell lysate, 3D7 strain, counter-screen for P. falciparum growth inhibition project (AID 2304);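 also: 0% = vehicle and 100% = reference inhibitor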; settings: P. falciparum 3D7 crude extract, LDH APAD/NBT absorbance; at 2 µM; active compounds read high
[3] = inhibition of 3D7 malaria parasite growth – strain 3D7 (AID 2306);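 also: 0% = DMSO wells and 100% = chloroquine plus artemisinin control wells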; settings: P. falciparum 3D7 erythrocytic growth, LDH absorbance, 72 h; at 2 µM; active compounds read high
[4] = biological target: Calcium-dependent protein kinase 1 (Plasmodium falciparum (isolate 3D7)) (UniProt P62344); assay: PfCDPK1 kinase inhibitors, biochemical, TCAMS library (AID 1159585; cut-off not given, nearly all actives have IC50 up to about 0.98 µM;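 also: inhibitors leave more ATP so luminescence rises with inhibition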); settings: recombinant PfCDPK1, Kinase-Glo ATP depletion luminescence
[5] = biological target: Plasmodium falciparum protein kinase 6 (PK6, PF3D7_1337100) (UniProt Q8IDW1); assay: PfPK6 kinase inhibitors, biochemical, TCAMS library (AID 1159586); settings: recombinant PfPK6, Kinase-Glo ATP depletion luminescence
[6] = biological target: Protein kinase 7 (PK7), Plasmodium falciparum 3D7 (PF3D7_0213400) (UniProt Q7YTF7); assay: inhibition of Plasmodium PK7 catalytic activity – biochemical, TCAMS antimalarial set, Kinase-Glo luminescence (AID 1159587); settings: recombinant PfPK7, Kinase-Glo ATP depletion luminescence
[7] = biological target: Calcium-dependent protein kinase 4 (Plasmodium falciparum (isolate 3D7)) (UniProt Q8IBS5); assay: PfCDPK4 kinase inhibitors, biochemical, TCAMS library (AID 1159588; cut-off not given, nearly all actives have IC50 up to about 0.91 µM); settings: recombinant PfCDPK4, Kinase-Glo ATP depletion luminescence
Calcium-dependent protein kinase 4 (Plasmodium falciparum (isolate 3D7)), sequence (Q8IBS5 whole entry, looked up): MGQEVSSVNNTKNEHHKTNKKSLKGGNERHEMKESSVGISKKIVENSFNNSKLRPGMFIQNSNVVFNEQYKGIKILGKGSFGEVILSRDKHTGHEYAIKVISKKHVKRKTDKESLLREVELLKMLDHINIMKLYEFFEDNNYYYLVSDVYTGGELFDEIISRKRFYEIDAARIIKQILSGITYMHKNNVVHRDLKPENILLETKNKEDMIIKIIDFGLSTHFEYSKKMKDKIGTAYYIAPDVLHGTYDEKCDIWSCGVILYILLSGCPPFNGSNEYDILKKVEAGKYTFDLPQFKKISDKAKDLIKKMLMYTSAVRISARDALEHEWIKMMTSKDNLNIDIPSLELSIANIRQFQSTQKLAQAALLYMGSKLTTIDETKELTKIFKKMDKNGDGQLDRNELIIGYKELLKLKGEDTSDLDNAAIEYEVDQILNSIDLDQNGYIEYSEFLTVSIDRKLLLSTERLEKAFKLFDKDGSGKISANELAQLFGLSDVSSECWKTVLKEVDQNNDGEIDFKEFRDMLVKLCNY

Plasmodium falciparum protein kinase 6 (PK6, PF3D7_1337100), sequence (Q8IDW1 1-305): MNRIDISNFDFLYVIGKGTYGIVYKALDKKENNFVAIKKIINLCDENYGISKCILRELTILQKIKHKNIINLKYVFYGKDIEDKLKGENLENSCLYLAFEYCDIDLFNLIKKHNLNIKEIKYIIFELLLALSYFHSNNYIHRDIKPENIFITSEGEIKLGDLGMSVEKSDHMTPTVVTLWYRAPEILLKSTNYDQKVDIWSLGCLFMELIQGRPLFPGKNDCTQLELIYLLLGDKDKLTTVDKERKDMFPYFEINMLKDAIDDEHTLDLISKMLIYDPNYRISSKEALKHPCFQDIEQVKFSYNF
Protein kinase 7 (PK7), Plasmodium falciparum 3D7 (PF3D7_0213400), sequence (Q7YTF7 1-343): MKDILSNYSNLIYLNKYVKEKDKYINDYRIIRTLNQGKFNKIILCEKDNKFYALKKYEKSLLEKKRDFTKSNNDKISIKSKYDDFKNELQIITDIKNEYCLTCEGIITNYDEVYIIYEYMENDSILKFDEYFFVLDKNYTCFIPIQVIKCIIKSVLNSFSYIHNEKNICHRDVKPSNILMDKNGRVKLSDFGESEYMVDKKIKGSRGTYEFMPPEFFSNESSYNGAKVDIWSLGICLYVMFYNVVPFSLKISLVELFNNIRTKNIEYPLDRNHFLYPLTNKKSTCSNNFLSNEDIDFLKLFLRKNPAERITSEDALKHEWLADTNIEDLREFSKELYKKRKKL
L-lactate dehydrogenase (Plasmodium falciparum (isolate CDC / Honduras)), sequence (Q27743 whole entry, looked up): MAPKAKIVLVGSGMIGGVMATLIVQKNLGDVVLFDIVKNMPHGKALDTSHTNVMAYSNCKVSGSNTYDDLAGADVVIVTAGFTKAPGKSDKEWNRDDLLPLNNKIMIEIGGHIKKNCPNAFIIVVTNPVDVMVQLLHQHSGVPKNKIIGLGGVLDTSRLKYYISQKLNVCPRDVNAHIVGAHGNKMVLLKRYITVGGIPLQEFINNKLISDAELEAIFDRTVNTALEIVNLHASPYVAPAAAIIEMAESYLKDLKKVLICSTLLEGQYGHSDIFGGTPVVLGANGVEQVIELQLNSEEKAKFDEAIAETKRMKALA
Calcium-dependent protein kinase 1 (Plasmodium falciparum (isolate 3D7)), sequence (P62344 whole entry, looked up): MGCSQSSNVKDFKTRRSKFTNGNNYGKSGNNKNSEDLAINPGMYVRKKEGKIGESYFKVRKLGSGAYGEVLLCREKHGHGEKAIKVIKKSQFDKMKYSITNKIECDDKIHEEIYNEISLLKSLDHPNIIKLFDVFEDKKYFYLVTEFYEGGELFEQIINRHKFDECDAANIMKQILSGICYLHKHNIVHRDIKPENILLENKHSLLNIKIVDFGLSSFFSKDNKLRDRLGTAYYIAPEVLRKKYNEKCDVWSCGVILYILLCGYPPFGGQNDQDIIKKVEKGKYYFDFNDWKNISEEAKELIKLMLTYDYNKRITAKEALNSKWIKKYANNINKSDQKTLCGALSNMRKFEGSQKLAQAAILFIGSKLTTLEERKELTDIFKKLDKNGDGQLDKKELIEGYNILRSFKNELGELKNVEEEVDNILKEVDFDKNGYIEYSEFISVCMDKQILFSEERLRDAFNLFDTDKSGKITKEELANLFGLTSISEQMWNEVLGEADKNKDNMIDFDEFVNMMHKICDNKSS

Structure (SMILES)	inhibition [1]	inhibition [2]	growth inhibition [3]	outcome [4]	outcome [5]	outcome [6]	outcome [7]
CC(C)CN1C(=O)C(c2ccc(F)c(F)c2)=C(O)C1c1ccccc1 (centres undefined)	0%	-7%	94% (active)	inactive	inactive	inactive	inactive
Oc1ccc(CCNCCCCCNCCCc2ccc(Cl)cc2)cc1O	22%	-3%	91% (active)	inactive	inactive	inactive	inactive
O=C(NCCCCN1CCC(c2ccc3c(c2OCCCO)CCCC3)CC1)c1ccc(-c2ccc(C(F)(F)F)cc2)c(CO)c1	66% (active)	4%	95% (active)	inactive	inactive	inactive	inactive
C=CC(C)C1OC(=O)c2cc(OC)cc(OC)c21 (centres undefined)	100% (active)	-4%	100% (active)	inactive	inactive	inactive	inactive
CC(C)Cc1csc(NC(=O)C=Cc2ccco2)c1C(=O)O	4%	-2%	82% (active)	inactive	inactive	inactive	inactive
Cc1cc2c(cc1C(F)(F)F)N(C(=O)Nc1ccc(C(=O)NCCN3CCCC3)cc1)CC2	10%	3%	100% (active)	inactive	inactive	inactive	inactive
CN1CCC(N2CCN(C(=O)c3cccc(-c4cccc(-c5nc6ccccc6[nH]5)c4)c3)CC2)CC1	10%	3%	100% (active)	inactive	inactive	inactive	inactive
CN(C)c1ccc(NC(=O)Nc2ccnc3ccccc23)cc1Br	21%	3%	98% (active)	inactive	inactive	inactive	inactive
COc1ccc(NS(=O)(=O)c2ccc(Oc3nc(C)nc4sc5c(c34)CCCC5)cc2)cc1	5%	-2%	96% (active)	inactive	inactive	inactive	inactive
C=CCOc1cc(Cc2cnc(N)nc2N)cc(OC)c1OC	-14%	2%	81% (active)	inactive	inactive	inactive	inactive
COc1ccc(C2CC(c3cccs3)=NN2C(=O)COc2cccc(C(C)=O)c2)cc1OC (centres undefined)	10%	-2%	99% (active)	inactive	inactive	inactive	inactive
CCn1c(-c2nonc2N)nc2c(-c3cccc(NC(=O)NCc4ccccc4)c3)ncc(OCCCN)c21	5%	-7%	99% (active)	inactive	inactive	inactive	inactive
O=C(NNC(=O)c1ccc(CN2CCC(c3nc4ccccc4[nH]3)CC2)cc1)Nc1ccc(Oc2ccccc2)cc1	-2%	0%	86% (active)	inactive	inactive	inactive	inactive
Nc1[nH]c2ccccc2c(=O)c1-c1nc2ccccc2s1	16%	-6%	97% (active)	inactive	inactive	inactive	inactive
O=C(Nc1cccc(Cl)c1)c1cc2ccccc2cc1O	4%	-8%	97% (active)	inactive	inactive	inactive	inactive
O=C(c1ccccc1)N1CCC[C@](CCCN2CCN(c3ccccc3O)CC2)(c2ccc(Cl)c(Cl)c2)C1	16%	-3%	80% (active)	inactive	inactive	inactive	inactive
Cc1ccc(-n2c(C)cc(C(=O)CN3C(=O)NC(Cc4ccccc4)C3=O)c2C)cc1 (centres undefined)	-11%	3%	82% (active)	inactive	inactive	inactive	inactive
O=C(CN1C(=O)CC1S(=O)(=O)Cc1ccco1)NCCCCCCc1ccc(F)cc1 (centres undefined)	-2%	-4%	95% (active)	inactive	inactive	inactive	inactive
COc1ccc(Cl)cc1N1CCN(CCCNC(=O)c2ccc(-c3nc4c(C)cccc4[nH]3)s2)CC1	-2%	5%	98% (active)	inactive	inactive	inactive	inactive
NC(=O)c1sc(-n2cnc3ccc(C(=O)NCCN4CCOCC4)cc32)cc1OCc1ccccc1C(F)(F)F	-15%	1%	81% (active)	inactive	inactive	inactive	inactive
Cc1nc(Nc2ccc(F)cc2)nc(N2CCc3ccccc3[C@@H]2C)c1C	12%	-3%	92% (active)	inactive	inactive	inactive	inactive
CCc1cc(-c2n[nH]c(C(F)(F)F)c2-c2ccccc2)c(O)cc1OC	9%	1%	84% (active)	inactive	inactive	inactive	inactive
